Source: PubChem BioAssay (NCI)
Values joined by “and” are separate entries in the source; they are usually repeats but may differ in a detail not shown here. Identical values can stand only once. The panel holds about 83,000 compounds, 20% with a hit somewhere; the sample as a whole holds those more often.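 Activity criterion: percent growth below 10, measured after cells in 96-well plates were exposed to a single compound concentration for 48 hours.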 Active and inactive are the calls of the source.

Test system: NCI-H522 lung
Test: NCI-60 one-dose screen, 48 h (100 = growth as untreated, 0 = no growth, -100 = all killed)
Details: 4.75 µM
Experimental: Growth inhibition of the NCI-H522 human Non-Small Cell Lung tumor cell line is measured as a screen for anti-cancer activity. Cells are grown in 96 well plates and exposed to the test compound for 48 hours. Compounds are tested at a single concentration, which is 10^-5 M for most compounds. The reported endpoint is percent growth (GI% or GIPRCNT), where numbers from 0 - 100% represent growth inhibition, and numbers from -100% - 0 represent cell death. For example, a value of 40 represents 60% growth inhibition. A value of 0 means no net growth occurred over the course of the experiment. A value of -40 indicates 40% of cells at the beginning of the experiment died by the end of the experiment. A value of -100 means all cells are dead at the end of the experiment.
NCI-60 Human Tumor Cell Lines Screen was performed using the standard one-dose NCI protocol, which is described in more detail at https://dtp.cancer.gov/discovery_development/nci-60/default.htm.
Compounds with GIPRCNT values below 10 were considered active. Activity score was based on GIPRCNT using the following formula: […]
Score is 0 for GIPRCNT values of 100 or above, 50 for GIPRCNT values of 0, and 100 for GIPRCNT values of -100.

Structure (SMILES) | growth
CC(=O)OCC1OC([S-])C(OC(C)=O)C(OC(C)=O)C1OC(C)=O.[Au+].c1ccc(CN2[CH-]N(Cc3ccccc3)C(c3ccccc3)=C2c2ccccc2)cc1 | -68.7% (active)

Same assay, conditions: 10 µM

Structure (SMILES) | growth
CC(=O)OCC1OC([S-])C(OC(C)=O)C(OC(C)=O)C1OC(C)=O.[Au+].c1ccc(CN2[CH-]N(Cc3ccccc3)C(c3ccccc3)=C2c2ccccc2)cc1 | -27.9% (active)

Same assay, conditions: 10 µM unless noted

Structure (SMILES) | growth
O=C(NCCCN1CC1)Nc1cccc2ccccc12 | 108% (inactive) and 79.1% (inactive)
O=C(O)C1C(C(=O)O)C2(Cl)C(Cl)=C(Cl)C1(Cl)C2(Cl)Cl (stereo not given) | 97.2% (inactive) and 123% (inactive)
CSc1cc(/C=C(\C)[C@@H]2C[C@@H]3O[C@]3(C)CCC[C@H](C)[C@H](O)[C@@H](C)C(=O)C(C)(C)[C@@H](O)CC(=O)O2)n(CCNC(=O)OC(C)(C)C)n1 | 63.1% (inactive)
Nc1nc(=S)nc(N)[nH]1 | 75.5% (inactive)
COc1ccc2c(c1)c(-c1nc(-c3cn(C)c4ncccc34)cs1)cn2CCCCN1CCOCC1 | 3.68% (active)
CC[CH2][Sn]([Cl])([Cl])[CH2]CC.Oc1ccccc1C=NCCN=Cc1ccccc1O | -87.6% (active) and -83.2% (active)
Cc1cc(NC(=O)NCCCOc2ccc(N3C(N)=NC(N)=NC3(C)C)cc2Cl)ccc1S(=O)(=O)F | 7.9% (active)
N#CC(N)c1ccccc1 (stereo not given) | 109% (inactive)
CC[C@H](C)[C@H]1O[C@]2(C=C[C@@H]1C)C[C@@H]1C[C@@H](C/C=C(\C)[C@@H](O[C@H]3C[C@H](OC)[C@@H](O[C@H]4C[C@H](OC)[C@@H](NC)[C@H](C)O4)[C@H](C)O3)[C@@H](C)/C=C/C=C3\CO[C@@H]4[C@H](O)C(C)=C[C@@H](C(=O)O1)[C@]34O)O2 | -70.3% (active)
CCCCOCCOP(=O)(OCCOCCCC)OCCOCCCC | 100% (inactive)
CC[PH+](CC)CC.O=COC1OC([S-])C(OC=O)C(OC=O)C1OC=O.[Au+] (stereo not given) | -75% (active)
O=C(O)C(F)F | 101% (inactive)
CC[C@H](C)[C@H](NC(=O)c1cnccn1)C(=O)N(C)[C@H](C[C@@H](OC(C)=O)c1nc(C(=O)N[C@@H](Cc2ccccc2)C[C@H](C)C(=O)OC)cs1)C(C)C | -24.6% (active)
CC[C@H](C)[C@H](NC(=O)CN(C)C)C(=O)N(C)[C@H](C[C@@H](OC(C)=O)c1nc(C(=O)NC23C4C5C2C2C3C4C52C(=O)OC)cs1)C(C)C (stereo not given in full) | 24.1% (inactive)
C=C[Se]CC(=O)/C=C/c1ccccc1 | 89.2% (inactive)
NC(=O)c1c(Br)c(Br)c(Br)c(Br)c1C(=O)O (tested in a mixture with another compound) | 93% (inactive) and 99.3% (inactive)
CCOC(=O)C1C(C=C(C)C)C1(C)C (stereo not given) | 97.5% (inactive)
N#CCN(CC#N)[N+](=O)[O-] | 94.4% (inactive)
Oc1cc(N2CC2)c(O)cc1N1CC1 | -74.7% (active)

Structure (SMILES) | growth
COC(=O)CCP(CCC(=O)OC)c1ccccc1 | 102% (inactive)
COc1c(O)cc2c(c1OC)-c1ccc(SC)c(=O)cc1C(NC(C)=O)CC2 (stereo not given) | -46.8% (active)
COc1ccc(C(C#N)C(C)=O)cc1 (stereo not given) | 82.5% (inactive)
CC[C@H](C)[C@H](NC(=O)c1ncccn1)C(=O)N(C)[C@H](C[C@@H](OC(C)=O)c1nc(C(=O)N[C@@H](Cc2ccccc2)C[C@H](C)C(=O)OC)cs1)C(C)C | 0.376% (active)
O=S(=O)(F)c1cccc(Cl)c1C[P+](c1ccccc1)(c1ccccc1)c1ccccc1 | 88.8% (inactive)
C[Se]/C=C1/C(=O)N(c2c(Cl)cccc2Cl)c2ccccc21 | 21.1% (inactive)
CCOP(=O)(NC)OCC | 112% (inactive)
O=C(NC(Cl)=C(Cl)Cl)P(=O)(c1ccccc1)c1ccccc1 | 99.4% (inactive)
CC(=O)C(N)Cc1ccccc1 (stereo not given) | 91.7% (inactive)
CCOC(=O)P(=O)(OCC)OCC | 85.7% (inactive)
Cc1ccc(P(=O)(O)O)cc1 | 101% (inactive)
Cn1cc(C(=O)C[n+]2ccccc2)c2ccccc21 | 96.9% (inactive)
CC(=O)OC1CC2(O)C(CCC3(C)C(c4ccc(=O)oc4)CCC32O)C2(C)CCC(OC3OC(CO)C(O)C(O)C3O)C=C12 (stereo not given) | -39.2% (active)
CO/N=C1\CC[C@]2(C)[C@H]3CC[C@]4(C)C(=O)CC[C@H]4[C@@H]3C[C@@H]3SC(N)=N[C@@]32C1 | 94.9% (inactive)
O=C(O)c1ccccc1N(CCO)CCCl | 93.3% (inactive)
CC1=C([Te]c2ccccc2)C(=O)c2ccccc2C1=O | -15.3% (active)
COC(=O)C12C3C4C1C1C2C3C41NC(=O)c1csc([C@@H](C[C@H](C(C)C)N(C)C(=O)[C@@H](NC(=O)[C@H]2CCCCN2C)C2CC2)OC(C)=O)n1 (stereo not given in full) | -21.1% (active)
CCCCCCCCCCCCCCCC[N+](C)(C)Cc1ccccc1 | 4.46% (active) and -58.2% (active)
CC1=C2[C@H]3OC(=O)[C@@H](C)[C@@H]3CC[C@@]2(C)C=CC1=O | 123% (inactive)
